# Experimental data as given in ChEMBL document CHEMBL1961873, “Compounds: GSK PKIS; Assays: Nanosyn kinase panel” (2012).
# How the values were obtained:
# [1] = target: T1, Ephrin type-B receptor 2 (Homo sapiens) (UniProt P29323); conditions: at 1 µM
# T1 sequence (whole entry): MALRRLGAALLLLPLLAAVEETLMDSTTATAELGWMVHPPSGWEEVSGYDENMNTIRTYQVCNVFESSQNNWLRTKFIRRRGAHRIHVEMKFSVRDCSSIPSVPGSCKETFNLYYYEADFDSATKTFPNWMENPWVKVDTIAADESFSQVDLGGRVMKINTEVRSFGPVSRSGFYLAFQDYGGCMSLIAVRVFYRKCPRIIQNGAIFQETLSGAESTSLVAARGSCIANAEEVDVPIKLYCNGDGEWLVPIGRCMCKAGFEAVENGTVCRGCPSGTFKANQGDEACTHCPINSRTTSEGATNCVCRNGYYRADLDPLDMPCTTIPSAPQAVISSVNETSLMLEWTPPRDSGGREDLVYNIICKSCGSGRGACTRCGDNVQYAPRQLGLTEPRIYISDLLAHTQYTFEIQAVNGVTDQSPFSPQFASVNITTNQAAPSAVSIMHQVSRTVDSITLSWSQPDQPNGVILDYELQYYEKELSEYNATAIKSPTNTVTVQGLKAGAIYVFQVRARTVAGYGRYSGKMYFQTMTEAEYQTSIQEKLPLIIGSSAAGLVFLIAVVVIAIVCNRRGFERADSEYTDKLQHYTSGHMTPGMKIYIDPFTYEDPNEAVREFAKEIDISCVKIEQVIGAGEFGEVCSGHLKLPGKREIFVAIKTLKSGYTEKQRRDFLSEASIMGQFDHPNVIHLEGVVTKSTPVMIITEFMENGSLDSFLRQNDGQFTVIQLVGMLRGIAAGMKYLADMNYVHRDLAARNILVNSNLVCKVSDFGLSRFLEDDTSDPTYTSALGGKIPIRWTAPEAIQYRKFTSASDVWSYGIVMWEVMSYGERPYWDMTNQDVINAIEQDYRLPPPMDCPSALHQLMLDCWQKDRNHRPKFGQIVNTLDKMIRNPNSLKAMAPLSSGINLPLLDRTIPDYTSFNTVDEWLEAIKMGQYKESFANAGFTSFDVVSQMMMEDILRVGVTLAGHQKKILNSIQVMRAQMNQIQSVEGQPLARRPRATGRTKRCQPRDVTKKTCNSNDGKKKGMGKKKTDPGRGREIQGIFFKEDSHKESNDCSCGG
# [2] = target: T2, Ephrin type-B receptor 3 (Homo sapiens) (UniProt P54753); conditions: at 0.1 µM
# T2 sequence (whole entry): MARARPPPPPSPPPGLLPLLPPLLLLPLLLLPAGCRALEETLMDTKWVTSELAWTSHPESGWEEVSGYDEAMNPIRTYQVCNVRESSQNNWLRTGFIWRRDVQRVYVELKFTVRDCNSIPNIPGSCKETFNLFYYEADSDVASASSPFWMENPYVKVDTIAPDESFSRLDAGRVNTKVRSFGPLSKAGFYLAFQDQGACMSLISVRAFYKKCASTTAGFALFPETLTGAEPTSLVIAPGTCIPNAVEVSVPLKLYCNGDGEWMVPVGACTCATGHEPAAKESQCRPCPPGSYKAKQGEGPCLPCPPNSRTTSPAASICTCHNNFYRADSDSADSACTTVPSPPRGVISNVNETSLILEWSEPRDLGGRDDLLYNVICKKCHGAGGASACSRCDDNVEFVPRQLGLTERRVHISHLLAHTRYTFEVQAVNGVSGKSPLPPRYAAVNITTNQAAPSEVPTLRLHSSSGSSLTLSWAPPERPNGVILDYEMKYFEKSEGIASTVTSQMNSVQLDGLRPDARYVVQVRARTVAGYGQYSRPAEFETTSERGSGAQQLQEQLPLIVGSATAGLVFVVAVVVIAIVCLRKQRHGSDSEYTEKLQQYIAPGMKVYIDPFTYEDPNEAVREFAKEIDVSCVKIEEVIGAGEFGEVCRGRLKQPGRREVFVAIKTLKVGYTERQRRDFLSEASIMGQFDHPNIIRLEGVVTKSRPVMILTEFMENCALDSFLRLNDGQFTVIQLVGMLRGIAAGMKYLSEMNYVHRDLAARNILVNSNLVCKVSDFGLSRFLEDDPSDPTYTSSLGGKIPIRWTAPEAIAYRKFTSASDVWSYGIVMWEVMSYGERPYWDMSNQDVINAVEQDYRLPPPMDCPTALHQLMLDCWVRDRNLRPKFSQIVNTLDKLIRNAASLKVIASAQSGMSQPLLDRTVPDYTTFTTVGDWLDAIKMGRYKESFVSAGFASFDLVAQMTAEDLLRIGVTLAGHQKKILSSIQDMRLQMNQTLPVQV
# [3] = target: T2, Ephrin type-B receptor 3 (Homo sapiens); conditions: at 1 µM
# [4] = target: T3, Ephrin type-B receptor 4 (Homo sapiens) (UniProt P54760); conditions: at 0.1 µM
# T3 sequence (whole entry): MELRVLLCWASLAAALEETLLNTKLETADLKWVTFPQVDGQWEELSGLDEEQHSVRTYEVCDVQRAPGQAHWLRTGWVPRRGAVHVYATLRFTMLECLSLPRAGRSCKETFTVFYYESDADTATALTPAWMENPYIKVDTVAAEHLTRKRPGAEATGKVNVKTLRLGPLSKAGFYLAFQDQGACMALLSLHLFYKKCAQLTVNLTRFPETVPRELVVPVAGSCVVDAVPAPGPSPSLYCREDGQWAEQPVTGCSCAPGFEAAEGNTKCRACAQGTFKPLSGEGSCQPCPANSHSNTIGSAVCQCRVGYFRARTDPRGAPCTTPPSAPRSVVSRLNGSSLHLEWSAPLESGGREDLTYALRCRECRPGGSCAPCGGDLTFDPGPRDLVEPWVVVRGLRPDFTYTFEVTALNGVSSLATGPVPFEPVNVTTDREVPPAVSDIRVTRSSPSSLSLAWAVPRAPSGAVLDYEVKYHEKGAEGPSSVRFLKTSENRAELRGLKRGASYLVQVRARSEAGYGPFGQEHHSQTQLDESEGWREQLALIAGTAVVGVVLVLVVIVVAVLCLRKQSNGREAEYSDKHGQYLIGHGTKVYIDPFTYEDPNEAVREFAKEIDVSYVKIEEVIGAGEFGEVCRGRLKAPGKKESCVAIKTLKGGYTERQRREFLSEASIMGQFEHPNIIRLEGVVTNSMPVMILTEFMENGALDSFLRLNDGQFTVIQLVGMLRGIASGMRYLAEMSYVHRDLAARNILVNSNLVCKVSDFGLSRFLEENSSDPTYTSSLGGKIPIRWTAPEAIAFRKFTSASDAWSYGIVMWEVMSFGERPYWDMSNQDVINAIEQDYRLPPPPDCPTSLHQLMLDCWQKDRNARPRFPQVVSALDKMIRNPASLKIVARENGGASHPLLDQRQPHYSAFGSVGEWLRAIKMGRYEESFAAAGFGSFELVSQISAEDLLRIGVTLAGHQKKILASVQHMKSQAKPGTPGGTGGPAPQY
# [5] = target: T3, Ephrin type-B receptor 4 (Homo sapiens); conditions: at 1 µM
# [6] = target: Receptor tyrosine-protein kinase erbB-2 (Homo sapiens) (UniProt P04626); conditions: at 0.1 µM
# [7] = target: Receptor tyrosine-protein kinase erbB-2 (Homo sapiens) (UniProt P04626); conditions: at 1 µM
# [8] = target: Receptor tyrosine-protein kinase erbB-4 (Homo sapiens) (UniProt Q15303); conditions: at 0.1 µM
# [9] = target: Receptor tyrosine-protein kinase erbB-4 (Homo sapiens) (UniProt Q15303); conditions: at 1 µM
# [10] = target: Tyrosine-protein kinase Fer (Homo sapiens) (UniProt P16591); conditions: at 0.1 µM
# [11] = target: Tyrosine-protein kinase Fer (Homo sapiens) (UniProt P16591); conditions: at 1 µM
# [12] = target: Tyrosine-protein kinase Fes/Fps (Homo sapiens) (UniProt P07332); conditions: at 0.1 µM
# [13] = target: Tyrosine-protein kinase Fes/Fps (Homo sapiens) (UniProt P07332); conditions: at 1 µM
# [14] = target: Fibroblast growth factor receptor 1 (Homo sapiens) (UniProt P11362); conditions: at 0.1 µM
# [15] = target: Fibroblast growth factor receptor 1 (Homo sapiens) (UniProt P11362); conditions: at 1 µM
# [16] = target: Fibroblast growth factor receptor 2 (Homo sapiens) (UniProt P21802); conditions: at 0.1 µM
# [17] = target: Fibroblast growth factor receptor 2 (Homo sapiens) (UniProt P21802); conditions: at 1 µM
# [18] = target: Fibroblast growth factor receptor 3 (Homo sapiens) (UniProt P22607); conditions: at 0.1 µM
# [19] = target: Fibroblast growth factor receptor 3 (Homo sapiens) (UniProt P22607); conditions: at 1 µM
# [20] = target: Fibroblast growth factor receptor 4 (Homo sapiens) (UniProt P22455); conditions: at 0.1 µM;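 further: values are mean percent inhibition of FGFR4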
# Chain of Fibroblast growth factor receptor 4 (Homo sapiens) (P22455 22-802 limits assumed): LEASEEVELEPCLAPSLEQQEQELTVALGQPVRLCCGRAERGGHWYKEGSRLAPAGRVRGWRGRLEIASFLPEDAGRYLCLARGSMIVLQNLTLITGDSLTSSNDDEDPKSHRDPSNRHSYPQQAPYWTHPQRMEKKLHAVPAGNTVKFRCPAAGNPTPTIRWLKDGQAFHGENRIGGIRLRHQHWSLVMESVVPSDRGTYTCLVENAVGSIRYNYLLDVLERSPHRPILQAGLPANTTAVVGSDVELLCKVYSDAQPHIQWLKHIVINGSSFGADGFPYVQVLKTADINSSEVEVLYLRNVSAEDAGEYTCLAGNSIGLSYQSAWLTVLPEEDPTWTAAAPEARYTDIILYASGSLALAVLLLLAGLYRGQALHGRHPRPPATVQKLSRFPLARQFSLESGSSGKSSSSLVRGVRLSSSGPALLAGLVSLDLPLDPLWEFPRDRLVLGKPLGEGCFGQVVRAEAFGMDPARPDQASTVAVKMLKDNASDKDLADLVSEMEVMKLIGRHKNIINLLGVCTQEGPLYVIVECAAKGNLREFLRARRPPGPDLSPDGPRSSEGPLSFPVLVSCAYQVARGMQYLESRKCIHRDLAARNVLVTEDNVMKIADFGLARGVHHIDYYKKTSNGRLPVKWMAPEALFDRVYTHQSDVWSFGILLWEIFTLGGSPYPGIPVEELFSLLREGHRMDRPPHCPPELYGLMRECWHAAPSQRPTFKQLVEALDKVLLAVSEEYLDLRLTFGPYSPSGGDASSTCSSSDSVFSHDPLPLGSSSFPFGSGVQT
# Chain of Tyrosine-protein kinase Fes/Fps (Homo sapiens) (P07332 whole entry): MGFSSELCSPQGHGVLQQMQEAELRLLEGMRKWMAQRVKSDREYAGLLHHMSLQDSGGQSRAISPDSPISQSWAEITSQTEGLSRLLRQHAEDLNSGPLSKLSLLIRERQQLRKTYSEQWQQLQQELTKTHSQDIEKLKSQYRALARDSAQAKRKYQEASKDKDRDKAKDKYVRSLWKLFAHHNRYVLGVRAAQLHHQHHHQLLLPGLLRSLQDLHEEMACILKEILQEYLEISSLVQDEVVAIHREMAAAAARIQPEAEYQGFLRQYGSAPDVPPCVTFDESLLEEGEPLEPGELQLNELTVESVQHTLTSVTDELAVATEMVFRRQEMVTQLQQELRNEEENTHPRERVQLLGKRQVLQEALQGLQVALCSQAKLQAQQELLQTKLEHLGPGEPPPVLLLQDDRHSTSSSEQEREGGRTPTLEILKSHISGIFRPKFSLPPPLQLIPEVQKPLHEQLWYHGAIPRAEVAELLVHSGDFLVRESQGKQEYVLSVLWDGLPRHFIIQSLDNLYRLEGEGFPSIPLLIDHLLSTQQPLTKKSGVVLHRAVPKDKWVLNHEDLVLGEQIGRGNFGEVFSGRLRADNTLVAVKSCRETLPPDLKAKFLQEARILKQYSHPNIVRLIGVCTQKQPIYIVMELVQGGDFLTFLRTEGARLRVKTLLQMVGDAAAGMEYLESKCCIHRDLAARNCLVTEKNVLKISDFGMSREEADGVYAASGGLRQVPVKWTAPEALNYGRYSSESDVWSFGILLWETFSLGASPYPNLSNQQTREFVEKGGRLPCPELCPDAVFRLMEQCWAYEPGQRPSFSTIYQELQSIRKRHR
# Chain of Receptor tyrosine-protein kinase erbB-4 (Homo sapiens) (Q15303 whole entry): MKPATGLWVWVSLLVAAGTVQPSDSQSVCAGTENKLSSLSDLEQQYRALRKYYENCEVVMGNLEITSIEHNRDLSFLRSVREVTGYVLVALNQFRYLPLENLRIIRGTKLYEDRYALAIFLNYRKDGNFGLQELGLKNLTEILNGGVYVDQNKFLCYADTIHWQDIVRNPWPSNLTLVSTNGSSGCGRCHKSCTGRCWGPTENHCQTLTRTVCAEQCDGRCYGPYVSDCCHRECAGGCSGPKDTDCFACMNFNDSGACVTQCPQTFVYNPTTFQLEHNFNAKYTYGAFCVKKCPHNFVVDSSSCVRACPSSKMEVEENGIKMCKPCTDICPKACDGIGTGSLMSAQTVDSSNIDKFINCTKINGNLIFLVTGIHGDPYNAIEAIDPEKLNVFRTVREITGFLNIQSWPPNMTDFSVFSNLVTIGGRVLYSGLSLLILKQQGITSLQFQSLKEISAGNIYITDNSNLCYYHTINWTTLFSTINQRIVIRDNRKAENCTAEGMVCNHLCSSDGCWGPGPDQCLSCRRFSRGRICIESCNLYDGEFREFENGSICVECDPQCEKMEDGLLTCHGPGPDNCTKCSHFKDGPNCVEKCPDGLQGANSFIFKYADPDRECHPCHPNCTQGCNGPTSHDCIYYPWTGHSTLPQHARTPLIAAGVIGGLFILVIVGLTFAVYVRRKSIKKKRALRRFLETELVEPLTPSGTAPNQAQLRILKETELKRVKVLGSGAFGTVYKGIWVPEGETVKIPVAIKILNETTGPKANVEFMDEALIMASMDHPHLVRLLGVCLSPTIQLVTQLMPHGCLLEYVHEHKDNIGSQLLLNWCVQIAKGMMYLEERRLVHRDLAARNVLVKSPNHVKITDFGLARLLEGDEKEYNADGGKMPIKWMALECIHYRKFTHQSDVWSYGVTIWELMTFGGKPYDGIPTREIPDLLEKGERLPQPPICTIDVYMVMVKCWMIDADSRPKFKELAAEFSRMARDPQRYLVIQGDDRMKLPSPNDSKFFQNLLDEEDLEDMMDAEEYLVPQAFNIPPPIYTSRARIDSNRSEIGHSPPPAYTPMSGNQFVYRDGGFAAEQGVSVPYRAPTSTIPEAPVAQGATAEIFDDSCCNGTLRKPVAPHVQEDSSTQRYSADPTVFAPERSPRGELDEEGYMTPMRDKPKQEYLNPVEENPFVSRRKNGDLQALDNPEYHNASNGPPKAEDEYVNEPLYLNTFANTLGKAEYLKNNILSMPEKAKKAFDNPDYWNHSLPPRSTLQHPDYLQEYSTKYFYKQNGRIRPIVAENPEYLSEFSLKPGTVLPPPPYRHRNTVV
# Chain of Fibroblast growth factor receptor 3 (Homo sapiens) (P22607 23-806 limits assumed): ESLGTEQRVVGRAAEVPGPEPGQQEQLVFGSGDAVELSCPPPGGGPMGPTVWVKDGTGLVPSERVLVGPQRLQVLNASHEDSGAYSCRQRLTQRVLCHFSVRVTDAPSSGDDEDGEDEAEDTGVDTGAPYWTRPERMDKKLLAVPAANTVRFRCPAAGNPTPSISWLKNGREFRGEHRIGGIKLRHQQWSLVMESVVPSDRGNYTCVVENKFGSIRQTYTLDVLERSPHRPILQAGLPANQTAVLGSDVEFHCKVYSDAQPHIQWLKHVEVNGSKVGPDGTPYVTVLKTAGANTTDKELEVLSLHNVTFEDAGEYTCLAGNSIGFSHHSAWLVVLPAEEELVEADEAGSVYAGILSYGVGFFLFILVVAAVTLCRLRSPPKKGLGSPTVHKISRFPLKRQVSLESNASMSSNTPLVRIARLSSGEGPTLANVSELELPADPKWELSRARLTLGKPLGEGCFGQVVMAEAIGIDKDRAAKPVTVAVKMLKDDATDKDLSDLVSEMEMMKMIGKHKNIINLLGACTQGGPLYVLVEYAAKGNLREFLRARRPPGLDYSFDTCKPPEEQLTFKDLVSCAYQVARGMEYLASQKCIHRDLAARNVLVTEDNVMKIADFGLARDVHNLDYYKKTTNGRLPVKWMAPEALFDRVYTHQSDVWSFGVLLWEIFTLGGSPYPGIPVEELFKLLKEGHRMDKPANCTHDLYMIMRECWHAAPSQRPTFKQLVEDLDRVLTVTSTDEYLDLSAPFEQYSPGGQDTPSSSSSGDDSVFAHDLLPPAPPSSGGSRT
# Chain of Receptor tyrosine-protein kinase erbB-2 (Homo sapiens) (P04626 whole entry): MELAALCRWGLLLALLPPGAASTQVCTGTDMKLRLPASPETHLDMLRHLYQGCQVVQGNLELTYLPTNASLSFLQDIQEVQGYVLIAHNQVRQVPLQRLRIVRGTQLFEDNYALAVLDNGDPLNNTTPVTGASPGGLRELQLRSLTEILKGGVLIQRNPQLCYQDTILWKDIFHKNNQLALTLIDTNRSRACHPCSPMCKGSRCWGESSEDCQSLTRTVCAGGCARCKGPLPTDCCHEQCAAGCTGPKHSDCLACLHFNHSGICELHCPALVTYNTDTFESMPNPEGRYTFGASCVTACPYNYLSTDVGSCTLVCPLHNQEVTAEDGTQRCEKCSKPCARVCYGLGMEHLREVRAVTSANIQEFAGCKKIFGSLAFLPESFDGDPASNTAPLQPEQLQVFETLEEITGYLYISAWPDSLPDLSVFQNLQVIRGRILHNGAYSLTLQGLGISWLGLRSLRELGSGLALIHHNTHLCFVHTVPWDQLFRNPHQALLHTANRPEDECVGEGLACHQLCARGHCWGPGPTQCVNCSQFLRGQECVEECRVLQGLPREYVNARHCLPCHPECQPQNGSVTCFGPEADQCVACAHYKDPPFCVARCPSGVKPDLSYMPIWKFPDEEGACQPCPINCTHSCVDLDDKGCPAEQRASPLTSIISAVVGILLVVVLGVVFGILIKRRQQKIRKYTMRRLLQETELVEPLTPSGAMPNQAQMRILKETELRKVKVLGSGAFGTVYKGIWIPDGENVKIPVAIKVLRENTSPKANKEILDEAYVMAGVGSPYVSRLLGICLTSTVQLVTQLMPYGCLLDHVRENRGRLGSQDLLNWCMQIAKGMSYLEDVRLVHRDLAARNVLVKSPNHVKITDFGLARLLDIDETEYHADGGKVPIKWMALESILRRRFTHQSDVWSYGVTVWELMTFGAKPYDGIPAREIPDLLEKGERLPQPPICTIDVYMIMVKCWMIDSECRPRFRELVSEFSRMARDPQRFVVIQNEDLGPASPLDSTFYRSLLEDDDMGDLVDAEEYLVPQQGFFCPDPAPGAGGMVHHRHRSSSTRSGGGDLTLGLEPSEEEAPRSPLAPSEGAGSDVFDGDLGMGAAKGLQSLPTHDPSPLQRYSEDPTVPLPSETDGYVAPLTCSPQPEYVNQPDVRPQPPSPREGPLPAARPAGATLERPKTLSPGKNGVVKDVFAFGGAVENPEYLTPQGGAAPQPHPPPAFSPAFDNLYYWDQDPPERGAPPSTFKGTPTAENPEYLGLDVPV
Structure (SMILES),inhibition [1] [%],inhibition [2] [%],inhibition [3] [%],inhibition [4] [%],inhibition [5] [%],inhibition [6] [%],inhibition [7] [%],inhibition [8] [%],inhibition [9] [%],inhibition [10] [%],inhibition [11] [%],inhibition [12] [%],inhibition [13] [%],inhibition [14] [%],inhibition [15] [%],inhibition [16] [%],inhibition [17] [%],inhibition [18] [%],inhibition [19] [%],inhibition [20] [%]
OCc1ccc(-c2nc(-c3ccccn3)c(-c3ccc4c(c3)OCO4)[nH]2)cc1,11.4,5.72,3.87,4.58,4.09,0.45,-3.06,11.6,12.7,2.2,5.49,3.6,4.6,5.91,5.71,5.49,10.1,6.26,7.28,0.04
Nc1nccc(-c2c(-c3ccc(F)cc3)nn3cc(C(F)(F)F)ccc23)n1,5.83,-0.56,3.25,0.18,1.91,2.01,3.5,2.34,11.4,5.04,7.28,5.08,3.62,-4.71,-0.05,0.61,2.87,6.31,1.74,-0.28
ON=C1CCc2cc(-c3nc(C4CCNCC4)[nH]c3-c3ccncc3)ccc21,-8.09,2.51,-3.73,-0.77,1.02,-0.06,-5.12,5.23,10.6,-0.49,0.21,0.52,0.86,-5.96,-0.14,-1.99,5.39,3.1,2.75,
O=S(=O)(CCOCc1ccc(-c2ccc3ncnc(Nc4ccc(OCc5cccc(F)c5)c(Cl)c4)c3c2)o1)c1ccccc1,6.76,-0.47,3.29,1.15,1.36,11.6,69.8,27.5,82.6,-3.62,-0.81,0.82,1.19,1.05,5.27,-0.62,3.75,0.41,6.24,1.07
COc1cc(Nc2nccc(-c3cnn4ncccc34)n2)cc(OC)c1,40.2,3.58,-3.61,2.69,25.6,2.17,-0.98,5.96,8.81,11.1,58.6,10.7,53.2,-4.05,7.3,1.71,23,4,20.5,1.2
Cc1ccc2c(c1)/C(=N/Nc1ccc(S(N)(=O)=O)cc1)C(=O)N2,-1.87,2.46,-0.26,0.65,0.71,0.1,-4.77,6.45,7.37,1.02,0.29,-0.01,0.85,0.1,4.71,2.39,27.2,4.04,26.5,-1.85
COC(=O)c1cncc(/C=C/c2c(C)cc(O)cc2C)c1,56.4,6.09,11.8,6.99,38.7,1.31,2.82,7.72,10,2.19,2,1.96,3.05,4.08,0.61,4.05,7.59,6.59,4.87,-1.32
Cc1cc(Cl)cc2c1NC(=O)C2=NNc1ccc(S(N)(=O)=O)cc1,1.31,3.65,1.13,1.3,1.46,2.46,3.15,6.08,6.7,2.65,5.08,0.93,0.42,3.14,2.77,1.45,3.49,1.47,0.97,-0.13
CN(C)CCCn1c(-c2nonc2N)nc2cnccc21,5.68,5.3,2.05,3.38,2.2,5.72,4.73,17.3,16.3,1.8,3.54,2.93,2.95,3.21,3.42,2.86,6.36,6.01,3.96,-1.87
Cc1ccc(NC(=O)CC2CC2)cc1-c1ccc(C(=O)NCC2CC2)cc1,11.6,4.23,3.77,0.66,3.43,0.13,3.41,6.43,8.12,4.27,7.65,2.28,4,5.11,4.06,1.09,4.24,2.17,3.92,-2.17
O=C1Nc2ccccc2/C1=C/Nc1ccc2[nH]c(=O)[nH]c2c1,20.6,6.46,5.55,5.44,5.98,3.93,2.8,9.76,15.3,3.27,12.1,4.03,5.17,7.8,16.5,9.08,35,10,33,1.89
CCn1c(-c2nonc2N)nc2c(C#CC(C)(C)O)nc(OCCNC)cc21,8.26,-3.04,4,2.31,2.13,0.68,3.83,4.11,7.02,-0.15,1.17,4.11,4.46,6.92,5.9,5.4,6.92,7.79,3.95,4.43
NC(=O)c1cccc(Nc2nccc(Nc3cccc(F)c3)n2)c1,18.1,2.13,2.83,-0.22,5.23,0.04,3.14,5.37,13.2,-2.66,14.6,1.24,7.67,9.63,10.2,2.81,13,4.22,9.81,2.38
